TDP1 cell CPT – growth inhibition of DT40 Tdp1-/-;hTDP1 cells with camptothecin (screen for TDP1 inhibitors) | Potency, µM (titrated, usually from 46.2 µM), actives largely listed as inhibitors | actives 12% (n = 420,000) | chicken DT40 Tdp1-/-;hTDP1 cells + 20 nM CPT, ATP luminescence, 48 h; further: nearly all actives have a fitted effect of over 55% in size
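Chicken DT40 Tdp1-/- cells complemented with human TDP1, 400 cells/well, exposed to compounds plus 20 nM camptothecin for at least 48 h at 37 C; viability read as ATP content by CellTiter-Glo luminescence.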
RORg inh – ROR gamma (mouse) transcription inhibition; Drosophila S2 Gal4-RORgamma UAS-luciferase reporter, 20 h; Potency, µM (highest dose often 53.6 µM), hits mostly inhibitors; actives 5.4% (n = 310,000); further: nearly all actives have a fitted effect of over 60% in size
Target sequence (P51450 whole entry, looked up, the tested form may be a part): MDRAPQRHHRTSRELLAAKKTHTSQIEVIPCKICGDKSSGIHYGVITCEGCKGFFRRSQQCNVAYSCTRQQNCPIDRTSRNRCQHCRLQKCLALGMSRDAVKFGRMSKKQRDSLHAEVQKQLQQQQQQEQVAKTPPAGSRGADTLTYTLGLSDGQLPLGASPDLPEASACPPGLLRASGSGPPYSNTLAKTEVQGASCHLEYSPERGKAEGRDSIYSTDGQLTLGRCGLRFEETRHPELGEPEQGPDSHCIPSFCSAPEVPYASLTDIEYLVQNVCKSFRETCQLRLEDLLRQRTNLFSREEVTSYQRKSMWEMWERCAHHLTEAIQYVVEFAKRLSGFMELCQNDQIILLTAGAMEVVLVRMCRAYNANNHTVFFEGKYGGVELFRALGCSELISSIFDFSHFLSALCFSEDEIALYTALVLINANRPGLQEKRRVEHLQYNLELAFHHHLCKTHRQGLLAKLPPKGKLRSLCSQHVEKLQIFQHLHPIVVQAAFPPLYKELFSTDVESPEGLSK
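A Gal4/UAS one-hybrid system in insect cells: metallothionein-promoter Gal4–ROR gamma fusion plus Photinus luciferase reporter. Copper sulfate 700 uM final, 20 hr ambient incubation, luminescent detection after 10 min with reagent.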
LDHA inh – blocks human lactate dehydrogenase A; purified LDHA, NADH/diaphorase-resazurin fluorescence; hits give low values; P00338; actives 0.15% (n = 480,000); activity change, % (values are at about 110 or 230 µM); in the data active means activity change below about -30%; inconclusive means mostly about -25% to -30%
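Human LDH5 (2 nM) was incubated with 0.06 mM NADH and 0.2 mM pyruvate for 5 min at room temperature in Tris pH 7.4. Remaining NADH was coupled through diaphorase/resazurin, and resorufin fluorescence was read at 0 and 20 min.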
TDP1 cell noCPT – qHTS for Inhibitors of human tyrosyl-DNA phosphodiesterase 1 (TDP1): qHTS in cells in absence of CPT; AID 686978, 2013; DT40 Tdp1-/- hTDP1 cells, no CPT, ATP luminescence, 48 h; actives 15% (n = 420,000); Potency, µM (series often up to 46.2 µM), actives largely listed as inhibitors; further: nearly all actives have a fitted effect of over 55% in size
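Growth of hTDP1-complemented DT40 Tdp1-knockout cells is measured by ATP luminescence after at least 48 hr compound exposure at 37 °C, with DMSO substituting for the 20 nM CPT used in the parallel screen.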
Gal4-VP16 FLuc – counter-screen for ROR gamma inhibitors: Gal4-VP16 reporter | Potency, µM (titrated, usually from 53.6 µM), actives largely listed as inhibitors | actives 3.5% (n = 310,000) | Drosophila S2 Gal4-VP16 UAS-luciferase, luminescence, 20 h;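 further: Gal4-VP16 expression switched on by copper sulfate through the metallothionein promoter; nearly all actives have a fitted effect of over 50% in size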
IL1B secr inh – blocks inflammasome-driven IL-1 beta release; THP-1 LPS/ATP IL-1B secretion, AlphaLISA, 16 h; hits give low values; actives 4.7% (n = 360,000); activity change, % at 57.5 µM; in the data active means activity change below about -50%; inconclusive means mostly about -30% to -49%
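THP-1 cells pretreated 1 hr with compounds (up to 57.5 uM final), then stimulated with LPS (250 ng/mL final) plus ATP (1.25 mM final); secreted IL-1B measured by AlphaLISA after 16 hr, decreased signal indicating inhibition.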
A number is an active result; i = inactive; ? = inconclusive; nt = no result given; [ ] = dose if it differs, or a comment. Sampled rows, rich in hits. Any-hit rate of the full collection: about 18%. Unless noted, the call rests on the fitted dose curve; in most records, active means well fitted curve in the direction sought with a large enough effect; inconclusive means small, poorly fitted or top-dose-only effect, or another doubt; inactive means no such curve, though single readings can be large; an effect the other way counts as inactive or inconclusive.

SMILES	TDP1 cell CPT	RORg inh	LDHA inh	TDP1 cell noCPT	Gal4-VP16 FLuc	IL1B secr inh
CCc1ccc(-c2nn(-c3ccccc3)cc2C2SCC(=O)N2Cc2ccco2)cc1 (stereo not drawn)	?	i	i	?	i	i
Cc1ccc(CN(Cc2ccco2)C(=O)COc2ccc(C)c(C)c2)cc1	23.1µM	nt	i	16.4µM	nt	nt
Cc1ccc(NC(=O)N2CC3CCCN3c3ccccc32)cc1C (stereo not drawn)	18µM	nt	i	23µM	nt	nt
COc1cccc(-c2c(C(=O)N/N=C/c3ccc(C)o3)nnn2-c2nonc2N)c1	i	10µM	i	i	?	?
COC(=O)CC1C(=O)NCCN1C(=S)NC(=O)c1sc2ccccc2c1Cl (stereo not drawn)	i	0.631µM	i	i	7.08µM	i
COc1ccc(CC(=O)Nc2ccc3c(c2)CCC3)cc1OC	?	i	i	9.2µM	?	i
O=C(NC1CC1)c1ccc(Cn2c(SCc3cccc(F)c3)nc3cccnc32)cc1	?	nt	i	8.2µM	nt	nt
Cc1ccc(C=Nc2ccccc2C(N)=O)s1	4.11µM	i	i	3.66µM	?	i
Fc1ccc(CCNC(=S)NC2CC2)cc1	nt	nt	i	nt	nt	nt
CCCC1c2ccc(C)n2CCN1C(=O)Nc1ccccc1Cl (stereo not drawn)	i	i	i	21µM	i	i
CCCCCCOc1ccc(C(=O)N2CCN(c3oc(-c4ccco4)nc3C#N)CC2)cc1OC	nt	nt	i	nt	nt	nt
Cn1c(SCC(=O)Nc2cc(S(=O)(=O)N3CCCCCC3)ccc2Cl)nnc1C1CC1	nt	nt	i	nt	nt	nt
CCN(CC)C(=O)c1cccc(-c2csc(C(NC(C)=O)c3ccc(F)c(F)c3)n2)c1 (stereo not drawn)	?	nt	i	?	nt	i
COc1ccc(CCNC(=O)c2cc3cc(Cl)ccc3nc2N)cc1OC	13µM	nt	i	8.2µM	nt	i
CCN1CCN(c2cc(C)c3cc(NC(=O)c4cccc(C(F)(F)F)c4)ccc3n2)CC1	10µM	nt	i	13µM	nt	nt
O=C(NCCCN1CCOCC1)c1ccc2c(c1)N(Cc1cccc(Cl)c1)C(=O)c1ccccc1S2	?	nt	i	23µM	nt	nt
CC(/C=C/c1ccco1)=N\NC(=O)COc1ccc(C)c(C)c1	i	?	i	i	8.9µM	i
Cc1ccsc1CN(C)C(=O)Cc1n[nH]c(=O)c2ccccc12	nt	nt	i	nt	nt	nt
CC(=O)Nc1cccc(NC(=O)c2cc(-c3cccs3)nc3ccccc23)c1	nt	nt	i	nt	nt	nt
CC(C)C(=O)NC(=S)Nc1cccc(Cl)c1	nt	nt	i	nt	nt	nt
CCN(CC)C(=O)c1cccc(-c2csc(C(O)c3ccc(F)cc3)n2)c1 (stereo not drawn)	15µM	nt	i	?	nt	i
N#Cc1ccccc1NCc1ccccn1	nt	nt	i	nt	nt	nt
CCc1c(-c2ccccc2OC)ncn1Cc1cccc(-c2ccccc2)c1	0.65µM	nt	i	0.52µM	nt	-53
N#Cc1cccc(C(=O)NCCCc2nc3ccccc3[nH]2)c1	nt	nt	i	nt	nt	nt
Cc1[nH]n(C(N)=S)c(=O)c1N=Nc1ccc([N+](=O)[O-])cc1Cl	?	0.71µM	i	2.9µM	3.5µM	i
SMILES	TDP1 cell CPT	RORg inh	LDHA inh	TDP1 cell noCPT	Gal4-VP16 FLuc	IL1B secr inh
CC1(C)C(=O)C2(CCCCC2)C(=O)OC1c1cccn1-c1ccc([N+](=O)[O-])cc1 (stereo not drawn)	?	i	i	?	i	i
Cc1nc(C#N)c(N/N=C/c2cccc(Cl)c2)o1	i	i	i	i	i	i
COc1cc(C(=O)Nc2ccc3nc4n(c(=O)c3c2)CCCC4)ccc1Br	i	i	i	?	i	i
CCn1cc(C(=O)NCCc2ccccc2)c(=O)c2cc(F)c(N3CCN(C)CC3)cc21	?	i[0.365 µM]	i	?	nt	i
S=C(NC1CCCC1)NC1CCCC1	i	2.5µM	i	i	?	i
CCN(C(=O)c1c(C)oc2ncnc(N3CCCCC3)c12)c1cc(C)ccc1C	?	nt	i	18µM	nt	nt
CNS(=O)(=O)c1cccc(C(=O)OCCCOC(=O)c2cccc(S(=O)(=O)NC)c2)c1	?	i	i	?	i	i
Cc1[nH]n(C(N)=S)c(=O)c1N=Nc1ccccc1C(F)(F)F	?	0.32µM	i	15µM	2.5µM	i
CCOC(=O)c1cnc2c(Cl)cc(Cl)cc2c1NCCCN1CCOCC1	i	i	i	?	i	i
O=C(Nc1ccc(Cl)cc1)Nc1ccccc1CC[N+](=O)[O-]	13µM	i	i	?	i	i
Cn1c(=O)c2c(-c3ccc(Cl)cc3)n(Cc3ccc(Cl)cc3)cc2n(C)c1=O	?	nt	i	?	nt	nt
CCN(CC)C(=O)c1cccc(-c2csc(C(O)c3ccco3)n2)c1 (stereo not drawn)	21µM	nt	i	?	nt	i
CC1CCCCN1S(=O)(=O)NC1CCN(c2ncccn2)CC1 (stereo not drawn)	nt	nt	i	nt	nt	nt
CC(C)c1ccc(CNc2nc(-c3ccco3)nn2S(=O)(=O)c2ccc3ccccc3c2)cc1	?	nt	i	?	nt	nt
O=C(N/N=C/c1ccccc1F)NC1CCCCC1	i	i	i	i	i	i
COc1ccc(N/C(N)=N/c2nc(C)cc(C)n2)c(OC)c1	26µM	i	i	12µM	i	-76
COc1ccc(-n2c(=O)c3c4c(sc3n(CC(=O)N3CCCCC3C)c2=O)CCC4)c(OC)c1 (stereo not drawn)	?	nt	i	?	nt	nt
Cc1nc(Nc2ccc3c(c2)OCCO3)c2c(C)c(C)sc2n1	?	i	i	20.6µM	i	i
Cc1ccc2cc(CN(Cc3ccco3)C(=O)c3ccccc3)c(=O)[nH]c2c1C	?	i	i	?	i	i
CC(C)C(=O)Nc1ccc(NC(=O)CCCC(=O)O)cc1	nt	nt	i	nt	nt	nt
Cc1ccc2c(CN3CCc4cc(S(N)(=O)=O)ccc43)cc(=O)oc2c1	nt	nt	i	nt	nt	nt
C(=N\N(c1ccccc1)c1ccccc1)/c1ccccn1	i	i	i	29µM	i	i
CCOc1ccccc1Oc1c(C)oc2cc(OS(C)(=O)=O)ccc2c1=O	nt	nt	i	nt	nt	nt
Cc1ccccc1Cn1c(=O)n(CC2CCC(C(=O)NCCc3ccccc3)CC2)c(=O)c2ccccc21 (stereo not drawn)	20.6µM	?	i	29.1µM	i	i
CC(C)=CC1C(C(=O)NCc2ccccc2OC(F)F)C1(C)C (stereo not drawn)	nt	nt	i	nt	nt	nt
COc1ccccc1N1CCN(C(=O)Cn2c(=O)n3nc(-c4cccc(C)c4)nc3c3ccccc32)CC1	?	nt	i	?	nt	nt
CCN(Cc1ccccc1)C(=O)CCc1nc(-c2ccc(C)cc2)no1	29µM	i	i	23µM	?	i
CSc1ccc(C)c(C(=O)Nc2ccccc2C(C)C)c1	nt	nt	i	nt	nt	nt
O=C(NC1CCCCCC1)c1ccc(Cn2cnc3ccccc3c2=O)cc1	nt	nt	i	nt	nt	nt

Screening results deposited in PubChem by National Center for Advancing Translational Sciences (NCATS).
